Test results from PubChem BioAssay (NCI).
About 83,000 compounds went through this panel and 20% of them were active in at least one assay; those are over-represented in the sample as a whole.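 Testing used 96-well plates and a 48-hour single-concentration exposure. Example: -40 means 40% of the starting cells died.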 Values without a mark were called inactive. The source made the active and inactive calls. Rule for the calls: active = growth percent below 10; inactive = the rest.

Columns and labels:
Assay in all cases: NCI-60 one-dose screen, 48 h (100 = growth as untreated, 0 = no growth, -100 = all killed)
[1] = system: NCI-H522 lung; details: 10 µM unless noted
[2] = system: COLO 205 colon; details: 10 µM
[3] = system: K-562 leukemia; details: 10 µM unless noted
[4] = system: MALME-3M melanoma; details: 10 µM unless noted
[5] = system: SNB-19 CNS; details: 10 µM unless noted
[6] = system: U251 CNS; details: 10 µM unless noted
[7] = system: EKVX NSCLC; details: 10 µM unless noted
[8] = system: TK-10 renal; details: 10 µM unless noted
[9] = system: CCRF-CEM leukemia; details: 10 µM unless noted
[10] = system: SR leukemia; details: 10 µM
[11] = system: RPMI-8226 leukemia; details: 10 µM unless noted
[12] = system: OVCAR-4 ovarian; details: 10 µM unless noted
[13] = system: OVCAR-3 ovarian; details: 10 µM unless noted
[14] = system: T-47D breast; details: 10 µM unless noted
[15] = system: BT-549 breast; details: 10 µM
[16] = system: MCF7 breast; details: 10 µM unless noted
[17] = system: HCC-2998 colon; details: 10 µM unless noted
[18] = system: SK-OV-3 ovarian; details: 10 µM unless noted

| Structure (SMILES) | growth [1] | growth [2] | growth [3] | growth [4] [%] | growth [5] | growth [6] | growth [7] | growth [8] | growth [9] | growth [10] | growth [11] | growth [12] | growth [13] | growth [14] [%] | growth [15] [%] | growth [16] | growth [17] | growth [18] |
| --- | --- | --- | --- | --- | --- | --- | --- | --- | --- | --- | --- | --- | --- | --- | --- | --- | --- | --- |
| C1CN1c1nc(N2CC2)nc(N2CC2)n1 | -12.1% (active) | 61.4% | 26.4% | 49.7 | 35.9% | 7.27% (active) | 86.3% | 78.3% | 15.6% | 6.79% (active) | 29.3% | 44.6% | 65.8% | 26.7 | 46.1 | 20.9% | 49.7% | – |
| CN=C(NN)NN | 107% | 129% | 113% | 103 | – | 98.5% | 97% | 125% | 87.2% | 94.8% | 91.6% | 117% | 102% | 106 | 106 | 99.3% | – | 110% |
| CCCCNCCc1ccccn1 | 86.9% | 117% | 90.4% | 101 | 113% | – | 120% | 96.8% | 92.4% | 101% | 90.2% | 106% | 106% | 97.2 | – | 92.1% | 114% | 119% |
| CCC(CC)(c1ccccc1)C(OC(N)=O)c1ccccc1 (centres undefined) | 78.6% | 86.7% | 66% | – | 88.1% | 82.1% | – | – | 88.9% | 72.8% | 79.7% | 83.7% | 89% | – | 110 | 81.9% | – | 66.5% |
| c1ccc2nc(OCCN3CC3)ccc2c1 | 47.1% | 68.1% | 26.8% | 113 | 87% | 85.1% | 80.7% | 108% | 31.7% | -13.3% (active) | 9.61% (active) | 75.3% | 74.3% | 80.3 | – | 71.4% | 86.7% | 96.7% |
| CC(/C=N/N=C(N)N)=N/N=C(N)N | 117% | 81.7% | 82.1% | – | 87.3% | 89.6% | 92.9% | 74.2% | 90.1% | 78.4% | 95.7% | 91.9% | – | – | – | 98.1% | -14.8% (active) | 97.2% |
| S=P(NC1CCCCC1)(N1CC1)N1CC1 | 106% | 179% | 61.4% | 106 | 113% | – | 102% | 116% | 102% | 104% | 76.7% | 100% | – | 106 | 120 | – | 131% | – |
| COC(C)(C)CCC[C@H](C)C/C=C/C(C)=C/C(=O)OC(C)C | 69.1% | 107% | 85.3% | 85.9 | 109% | 95.9% | 78.1% | 96.5% | 78% | – | 62.9% | 90% | – | 75.7 | 103 | – | 101% | 92% |
| C[C@]12CCC(=O)CC1CC[C@@H]1C2CC[C@@]2(C)C1CC[C@@H]2OC(=O)CC[Se][Se]CCC(=O)O[C@H]1CCC2[C@@H]3CCC4CC(=O)CC[C@]4(C)C3CC[C@@]21C (some centres undefined) | 88.3% | 122% | – | 94.2 | 76.7% | 81.3% | 31.9% | – | 100% | – | 93.6% | 83.2% | 109% | 86.5 | 96.8 | – | 108% | 160% |
| CC(C)C1c2ccc(O)cc2Oc2nc(N)c(C#N)c(N)c21 (centres undefined) | 86.4% | 109% | 92.5% | – | 101% | – | – | – | 94.8% | 97.1% | – | 101% | 124% | 87.5 | 84.2 | 124% | – | 116% |
| O=S(=O)(Cl)c1ccccc1 (tested in a mixture with another compound) | 89.1% | 105% | – | 92.2 | 100% | 93.7% | – | 105% | 114% | – | 96.6% | 106% | – | 97.7 | 99.5 | 93.1% | – | 102% |
| O=C1NC(=O)C(Cc2ccccc2)(Cc2ccccc2)C(=O)N1 | 97.8% | 125% | 86.7% | – | 102% | 102% | 109% | 99.5% | 101% | – | 96.4% | 95.7% | 119% | – | – | 94.8% | 104% | 89.2% |
| C=CCc1ccc(OC(=O)Cc2ccccc2)c(OC)c1 | 90.4% | 103% | – | 86.8 | 110% | 99.3% | – | 110% | 101% | – | 106% | 102% | 110% | 106 | 106 | 96% | 95.8% | 94.2% |
| CCC1([N+](=O)[O-])COP(=O)(NCc2cccnc2)OC1 (centres undefined) | 109% | 119% | 106% | – | 108% | 107% | 106% | 109% | 101% | 105% | 104% | 112% | 113% | – | 114 | – | 115% | – |
| N#CC1=C(N)Oc2cc3c(cc2C1c1cccs1)OCO3 (centres undefined) | -26% (active) | -7.45% (active) | – | 40 | 43.2% | 25.4% | 53.7% | 56.1% | 21.4% | 16.2% | – | 52.8% | -15% (active) | 42.8 | 44.6 | 15.7% | 39.5% | 7.21% (active) |
| ClCCN(CCCl)c1nc(Cl)c(C2CC(c3ccc(Cl)cc3)=NN2c2cc(Cl)cc(Cl)c2)s1 (centres undefined) | 80% | 105% | 91.7% | 107 | – | 98.6% | 102% | 109% | 99.7% | – | – | 99.7% | – | 98.8 | – | 95.1% | 109% | 87.1% |
| COc1ccc(OC)c(/C=C(/C)[N+](=O)[O-])c1 | -78.1% (active) | -38.9% (active) | 4.29% (active) | – | – | – | 83.9% | -19.1% (active) | -2.22% (active) | – | -21.9% (active) | 64.4% | -11.3% (active) | 19.9 | – | – | 106% | 125% |
| [Br][Pb]([c]1ccccc1)([c]1ccccc1)[c]1ccccc1 | -92.3% (active) | -98.7% (active) | -46.7% (active) | – | -93% (active) | – | -91.1% (active) | -100% (active) | -21.5% (active) | – | -29.8% (active) | -100% (active) | -99% (active) | – | – | -69.9% (active) | -94.6% (active) | -100% (active) |
| Cc1ccc(C(=O)C2CN(C)CCC2(O)c2ccc(C)cc2)cc1 (centres undefined) | 111% | 131% | 123% | 120 | 118% | 104% | 111% | 108% | 106% | – | 99.9% | 106% | – | 102 | – | – | – | 122% |
| O=S(=O)(F)c1ncnc2nc[nH]c12 | – | 115% | 92.3% | 100 | 93.4% | 98.5% | 103% | 103% | 101% | – | – | 102% | 60.7% | 91.3 | 100 | – | 101% | – |
